Rango complex inh: qHTS Assay for Inhibitors of Rango (Ran-regulated importin-beta cargo) - Importin beta complex formation; Potency, µM (top dose mostly 92.2 µM), for inactives: top-dose inhibition of complex formation; Rango CFP/YFP FRET sensor + importin beta, 45 min; Importin subunit beta-1 (Homo sapiens), Q14974; 340,000 compounds, 0.031% hits; AID 540263, 2011; calls by dose curve;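 further: 0% = DMSO wells and 100% = buffer wells lacking importin beta; nearly all actives have a fitted effect of over 15% in size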
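FRET biosensor Rango (snurportin 1 IBB between N-terminal EYFP and C-terminal Cerulean), 50 nM in PBS/1 mM DTT/0.02% Tween-20/0.1% BSA, preincubated 5 min RT with compound; 0.125 microM importin beta added, 45 min RT, CFP/YFP FRET ratio read.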
PKM2 activator: qHTS Assay for Activators of Human Muscle isoform 2 Pyruvate Kinase; AID 1631, 2009; Pyruvate kinase PKM (Homo sapiens), P14618; 260,000 compounds, 0.34% hits; purified PKM2, Kinase-Glo ATP luminescence, activation; response scale: 0% is enzyme alone, no compound; Potency, µM (doses to about 57.5 µM), for the others: top-dose activation, actives largely listed as activators; further: on the % scale 0 is the no-effect control and ±100 the full control effect; nearly all actives have a fitted effect of over 55% in size
Target sequence (P14618 whole entry, looked up, canonical isoform): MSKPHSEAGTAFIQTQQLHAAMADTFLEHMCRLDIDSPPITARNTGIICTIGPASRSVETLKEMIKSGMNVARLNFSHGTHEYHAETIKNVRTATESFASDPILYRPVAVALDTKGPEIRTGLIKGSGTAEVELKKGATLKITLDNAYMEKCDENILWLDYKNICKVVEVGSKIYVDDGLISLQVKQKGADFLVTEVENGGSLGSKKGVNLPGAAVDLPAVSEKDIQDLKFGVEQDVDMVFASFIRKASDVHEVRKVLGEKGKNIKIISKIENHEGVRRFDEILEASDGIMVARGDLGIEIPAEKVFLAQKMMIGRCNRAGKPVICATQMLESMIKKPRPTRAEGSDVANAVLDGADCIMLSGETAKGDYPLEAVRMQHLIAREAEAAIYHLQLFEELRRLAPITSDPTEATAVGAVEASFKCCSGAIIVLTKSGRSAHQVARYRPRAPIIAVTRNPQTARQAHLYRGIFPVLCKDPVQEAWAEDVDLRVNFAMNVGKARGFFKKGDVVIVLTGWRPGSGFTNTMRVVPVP
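Kinase-Glo luminescence reports ATP generated from ADP (0.1 mM) and PEP (0.5 mM) by purified hPK-M2 after 1 h at room temperature, pH 7.2 imidazole buffer; intermediate enzyme activity allows detecting inhibitors and activators.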
Rango release inh: qHTS Assay for Inhibitors of RanGTP induced Rango (Ran-regulated importin-beta cargo) - Importin beta complex dissociation; Biochemical FRET Rango-importin beta, RanGTP-induced dissociation; Potency, µM (titrated, usually from 46.1 µM), inactives show top-dose activity change, negative = inhibition; 340,000 compounds, 0.071% hits; calls by dose curve; further: % of control where 0% means no effect; nearly all actives have a fitted effect of over 45% in size
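Quantitative HTS using a FRET biosensor: 0.1 uM Rango, 0.25 uM importin beta, 0.6 uM Ran, 2 mM GTP, 0.2 uM RCC1 final, PBS with DTT, Tween-20 and BSA. Post-read taken 45 min after Ran addition.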
Tb PFK inh: qHTS Assay to Find Inhibitors of T. brucei phosphofructokinase; ATP-dependent 6-phosphofructokinase (Trypanosoma brucei brucei), O15648; AID 485367, 2010; Potency, µM (highest dose often 57.5 µM), without a hit: top-dose activity, negative = inhibition, most hits filed as inhibitors; T. brucei PFK, ADP-Glo luminescence; 330,000 compounds, 0.17% hits;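 further: 0% = uninhibited 1x PFK enzyme wells and -100% = no-enzyme wells; nearly all actives have a fitted effect of over 60% in size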
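In TEA buffer at pH 8.0 with 5 mM MgCl2, enzyme (1.25 nM) converted F6P (0.5 mM) and ATP (0.1 mM) for 45 min at room temperature. ADP product was read by luciferase luminescence.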
ELG1 DNA repair: qHTS screen for small molecules that inhibit ELG1-dependent DNA repair in human embryonic kidney (HEK293T) cells expressing luciferase-tagged ELG1; Potency, µM (doses to about 46.1 µM), without a hit: at the top dose activity change, negative = inhibition, most hits filed as inhibitors; AID 504467, 2011; HEK293T ELG1-luciferase reporter, luminescence, 16 h; DNA damage induced by 5-fluorouridine; 330,000 compounds, 2.3% hits; further: on the % scale 0 is the no-effect control and ±100 the full control effect; nearly all actives have a fitted effect of over 55% in size
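HEK293T cells expressing luciferase-tagged ELG1 (2,000/well) received 5-Fluorouridine plus compound or DMSO for 16 hr at 37 °C. Luciferase was read by ONE-Glo luminescence after 30 min at room temperature.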
Tb PGK inh: qHTS Assay to Find Inhibitors of Phosphoglycerate Kinase; Phosphoglycerate kinase, glycosomal (Trypanosoma brucei brucei), P07378; PGK/GAPDH coupled, Kinase-Glo luminescence, 60 min; Potency, µM (doses to about 57.5 µM), for the others: at the top dose activity change, negative = inhibition, hits mostly inhibitors; 380,000 compounds, 0.043% hits; further: on the % scale 0 is the no-effect control and ±100 the full control effect; nearly all actives have a fitted effect of over 60% in size
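Recombinant glycosomal PGK reaction used 1,3-bisphosphoglycerate generated in-well by GAPDH (100nM final) in 100mM TEA pH 7.6, 5mM MgCl2, 0.01% Tween-20. After 60 minutes at room temperature, ATP was read by Kinase-Glo Plus luminescence end-point.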
Active calls of the source: *; i = inactive; ? = inconclusive; . = not tested or not shown; [ ] = remark or other dose. Rows were chosen to be rich in hits. Some 2.4% of all compounds tested hit in one or more screens of this group. Unless noted, the call rests on the fitted dose curve; in most records, active means well fitted curve in the direction sought with a large enough effect; inconclusive means small, poorly fitted or top-dose-only effect, or another doubt; inactive means no such curve, though single readings can be large; an effect the other way counts as inactive or inconclusive. Potency means the concentration at half of the fitted maximal effect.

SMILES	Rango complex inh	PKM2 activator	Rango release inh	Tb PFK inh	ELG1 DNA repair	Tb PGK inh
COc1ccc(-c2oc(=O)c3cc(OC)c(OC)cc3c2C#CCCO)cc1	?	.	-2%	0%	16µM*	0%
Cc1ccccc1NC(=O)CSc1nc(O)cc(=O)n1C	-1%	3%	-8%	1%	-4%	-8%
Cc1[nH]c2ccccc2c(=O)c1C(=O)/C=C/c1ccccc1	1%	4%	4%	1%	8.2µM*	2%
O=C1c2cccc3c([N+](=O)[O-])ccc(c23)C(=O)N1O	-2%	.	18%	-10%	13%	-5%
CCOc1ccc(-n2c(C)c(C(C)=O)c3cc(OC(C)=O)ccc32)cc1	0%	0%[11.5 µM]	-3%	2%	6.5µM*	4%
CC(C)(C)N(Cc1ccccc1)C(=O)COC(=O)/C=C/c1ccc2c(c1)OCO2	1%	.	-3%	3%	-17%	-8%
CCC(OCC(O)CN1CCN(CCN2C(=O)c3cccc4cccc(c34)C2=O)CC1)c1ccccc1 (stereo not given)	0%	-13%	-10%	0%	21µM*	-5%
CC(=O)c1c(C)[nH]c(C(=O)Nc2ccc(N3CCCCCC3)cc2)c1C	.	.	.	.	.	2%
CCc1ccc2c(c1)c1nnc(NN)nc1n2C	5%	11%	-2%	0%	-12%	8%
COc1ccc(N=C2S/C(=C\c3ccc(N4CCOCC4)o3)C(=O)N2CCc2c[nH]c3ccccc23)cc1	.	3.2µM*	.	?	?	.
CN(C(=O)c1cccc(NC(=O)c2cccs2)c1)c1ccccc1	1%	1%	2%	-1%	17%	0%
COc1cc(Nc2nc3ccccc3nc2NS(=O)(=O)c2ccc([N+](=O)[O-])cc2)cc(OC)c1OC	6%	.	-1%	1%	16µM*	-7%
CCSc1nccc(-c2nn(-c3ccc(C)cc3)ccc2=O)n1	-1%	4%	-7%	2%	10µM*	-7%
COc1ccc(NC(=O)CN2CCN(CC(=O)Nc3ccccc3Cl)CC2)cc1Cl	-1%	0%	-13%	-3%	?	-4%
CC1CCCN(C(=O)CSc2nnc3n(C4CCCC4)c(=O)c4ccccc4n23)C1 (stereo not given)	-3%	7%	4%	0%	9.2µM*	0%
COc1ccccc1NC(=O)c1c(NC(=O)c2ccco2)sc2c1CCC2	?	0%	21µM*	5%	-27%	-9%
Nc1sc(-c2ccccc2)cc1-c1n[nH]c(=S)n1C1CCCCC1	-3%	4%	11%	1%	21µM*	-3%
C=CCc1ccccc1Oc1cc(F)nc(N)n1	-4%	-2%[11.5 µM]	3%	4%	18%	4%
CCOC(=O)Cc1csc(NC(=O)Nc2ccc(OC(F)(F)F)cc2)n1	0%	-1%	-1%	0%	2.1µM*	-7%
CN(CCOc1ccccc1)C(=O)c1cc(S(=O)(=O)N2CCOCC2)c(Cl)cc1Cl	.	.	.	.	.	-1%
CC(CNC(=O)Cn1c(-c2cccs2)cc2ccccc21)c1ccccc1 (stereo not given)	.	.	.	.	.	-12%
COc1ccc(S(=O)(=O)N(C)c2ccc(C(=O)N3CCCCC3)cc2)cc1OC	-4%	0%	-15%	1%	?	3%
COC(=O)c1ccc2c(=O)n(CCCCCC(=O)N3CCN(c4ccc(F)cc4)CC3)c(=O)[nH]c2c1	-1%	-1%	-3%	-2%	2.9µM*	-5%
CCCN1C/C(=C/c2ccc3c(c2)OCO3)C(=O)/C(=C/c2ccc3c(c2)OCO3)C1	0%	8%	?	-6%	23µM*	-4%
COc1cccc(-n2ccnc2SCC(=O)Nc2c(C)cc(C)cc2C)c1	.	.	.	.	.	-2%
SMILES	Rango complex inh	PKM2 activator	Rango release inh	Tb PFK inh	ELG1 DNA repair	Tb PGK inh
C=CCN(c1ccccc1)S(=O)(=O)c1cc(C(=O)NC2=NCCS2)ccc1Cl	0%	1%	2%	-3%	21µM*	-4%
Cc1ccc(C)c(Nc2nnc(-c3ccc(C)c(S(=O)(=O)NCC4CCCO4)c3)c3ccccc23)c1 (stereo not given)	.	.	.	.	.	-10%
CC(C)(C)c1ccc(S(=O)(=O)N2CCC(c3nc4ccc(Cl)cc4[nH]3)CC2)cc1	-1%	1%	-4%	-1%	21µM*	4%
CCOC(=O)CC[C@H](NC(=O)Cn1cnc2c(NCc3ccccc3)ncnc21)C(=O)OCC	0%	.	-2%	3%	28%	3%
CC(C)n1cc(C(=O)N2CCCC(N3CCN(c4cccc(Cl)c4)CC3)C2)cn1 (stereo not given)	0%	3%	-7%	-3%	-9%	0%
COc1ccc(CCNc2ncnc3c2c(C)c(C)n3CCO)cc1OC	0%	.	-5%	6%	23µM*	.
CC(=O)c1cccc(N=Nc2c(-c3ccccc3)[nH]n(-c3ccccc3)c2=O)c1	-4%	-3%	-17%	0%	8.2µM*	-6%
CCOC(=O)c1ccc(N2C(=O)c3n[nH]c(-c4ccco4)c3C2c2ccc(C)cc2)cc1 (stereo not given)	.	.	.	.	.	-1%
OCCNc1nc2nonc2nc1NCCO	2%	0%	-10%	0%	1%	-10%
Cc1oc(S(=O)(=O)N2CCOCC2)cc1C(=O)Nc1ccc(Cl)cc1	0%	-1%	-5%	2%	-6%	13%
CO/N=C(\Cn1ncc(N2CCCC2)c(Cl)c1=O)c1ccc(Cl)cc1	-2%	14µM*	-4%	-2%	-17%	-9%
Nc1ccc2nc(-c3ccccc3)cnc2c1	?	.	?	.	.	-6%
CNc1nc2c(c(=O)n(C)c(=O)n2C)n1Cc1ccccc1	0%	2%	1%	2%	-2%	-5%
CC(C)c1nnc(N2C(=O)c3oc4ccccc4c(=O)c3C2c2cccc(O)c2)s1 (stereo not given)	.	.	.	.	.	-1%
CN(C)S(=O)(=O)c1ccc(C(=O)NCCSc2c(-c3ccccc3)[nH]c3ccccc23)cc1	.	.	.	.	.	i
Cc1nn(C)c(C(=O)Nc2ccn(Cc3c(F)c(F)cc(F)c3F)n2)c1[N+](=O)[O-]	-1%	-10%	1%	-3%	-19%	i

Source: PubChem BioAssay
